Screening results (PubChem BioAssay)
KLF5 inhibitor – suppresses KLF5 promoter-driven expression | DLD-1 KLF5 promoter-luciferase reporter, luminescence | inhibition, % at 5 µM | 0.23% of 290,000 active;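 active = inhibition above a per-plate limit of that plate's mean compound inhibition plus 3 SD, cut at about 60% in these data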;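 also: 0% = DMSO wells and 100% = LY294002 at 200 µM; higher means less KLF5 promoter-driven luciferase light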
Ba/F3 V617F tox – reduce viability of Ba/F3 cells dependent on JAK2V617F; 1.1% of 220,000 active; inhibition, % at 5.6 µM; Ba/F3 EpoR-JAK2V617F viability, ATP luminescence;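 active = inhibition above the campaign mean plus 3 SD over all tested compounds, cut at about 24% in these data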;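 also: cytokine-independent growth of Ba/F3 cells driven by EpoR plus mutant JAK2; 0% = DMSO-treated cells and 100% = JAK inhibitor I control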
APP 5UTR inh – APP translation inhibition. AID 1285. inhibition, % at 2 µM. SH-SY5Y APP 5'UTR-luciferase reporter, luminescence. 0.82% of 190,000 active;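 active = inhibition above a set limit, derived from the sample mean plus 3 SD, cut at about 45% in these data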
BaF3 parental – reduces parental Ba/F3 cell viability, JAK2V617F counter-screen; CellTiter-Glo ATP luminescence; inhibition, % at 5.6 µM; 1.1% of 220,000 active; AID 1486;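 active = inhibition above a per-campaign cutoff, the mean inhibition of all tested compounds plus 3 SD, cut at about 27% in these data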;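 also: 0% = DMSO wells and 100% = JAK Inhibitor I control wells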
IEC-6 tox-1 – IEC-6 cytotoxicity, counter-screen for KLF5 inhibitors; luminescence viability; inhibition, % at 5 µM; 0.78% of 290,000 active;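 also: 0% = plate median of test compound wells and 100% = cytotoxic reference compound wells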
KLF5 inh confirm – confirmation of KLF5 inhibitors; shares compounds with KLF5 inhibitor; DLD-1 KLF5 promoter firefly luciferase reporter, luminescence; inhibition, % at 4 µM; 79% of 610 active;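 active = inhibition above a set limit taken from the earlier primary screen, cut at about 63% in these data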;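 also: 0% = DMSO wells and 100% = LY294002 at 200 µM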
IEC-6 tox-2 – rat IEC-6 cytotoxicity, KLF5 inhibitor counter-screen. shares compounds with KLF5 inhibitor. IEC-6 rat intestinal cells, viability luminescence. inhibition, % at 4 µM. 56% of 610 active; in the data active = inhibition above about 23%;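 also: cells exposed to compounds for 48 hours before viability read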
IEC-6 tox confirm – confirmation of cytotoxic compounds in rat IEC-6 intestinal epithelial cells. shares compounds with IEC-6 tox-1. IEC-6 rat intestinal epithelial viability, luminescence. inhibition, % at 5 µM. 63% of 1,900 active. AID 1907;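 also: 0% = vehicle and 100% = reference cytotoxic drug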
* marks the source's active call; other numbers are inactive results; . = no result shown. Sampled rows, rich in hits. Any-hit rate of the full collection: about 1.9%. Rule as the data show it, unless noted: active = inhibition above about 22%; inactive = the rest.

SMILES	KLF5 inhibitor	Ba/F3 V617F tox	APP 5UTR inh	BaF3 parental	IEC-6 tox-1	IEC-6 tox confirm	others
COc1ccc(C(CNC(=O)c2ccc3c(c2)CCC3)N(C)C)cc1 (stereo not given)	5	.	.	.	3	.
CCOc1cccc(=NC2CCCCC2)c2c(C)n(C)c(C)c12	-11	73*	.	65*	3	.
CC/C=C/CC(=O)N[C@@H](c1ccccc1)[C@@H](O)C(=O)O[C@H]1C[C@@]2(O)[C@@H](OC(=O)c3ccccc3)C3[C@](C)(C(=O)[C@H](OC(C)=O)C(=C1C)C2(C)C)[C@@H](O)C[C@H]1OC[C@@]31OC(C)=O (stereo not given in full)	49	.	.	.	92*	86*
Cc1ccccc1-n1c(O)c(/C=C2/C(c3ccccc3)=Nc3ccccc32)c(=O)[nH]c1=O	44	78*	62*	69*	78*	.
CCCCS(=O)(=O)N1CCN(C(=N)N[N+](=O)[O-])CC1	-25	0	10	-2	-1	.
FC(F)(F)c1ccccc1CCN1CCNCC1	-2	.	.	.	9	.
CC(=O)O[C@@]12CO[C@@H]1C[C@@H](O)[C@@]1(C)C(=O)[C@H](O)C3=C(C)[C@@H](OC(=O)[C@H](O)[C@@H](NC(=O)c4ccccc4)c4ccccc4)C[C@@](O)([C@@H](OC(=O)c4ccccc4)C12)C3(C)C (stereo not given in full)	76*	.	.	.	90*	81*	KLF5 inh confirm=87*;IEC-6 tox-2=72*
O=c1[nH]c(O)c(C=Nc2cccc(F)c2)c(=O)[nH]1	-29	.	.	.	-3	.
CC/C(=C\C=C\[C@@H]1C=C[C@@H]2CCC[C@H]2[C@@H]1C(=O)c1ccc[nH]1)[C@@H]1O[C@@H]([C@@H](C)C(=O)O)CC[C@@H]1C	12	55*	-2	31*	39*	33*
O=c1[nH]c(O)c(C=Nc2ccccc2Oc2ccccc2)c(=O)[nH]1	9	0	.	3	-6	.
CNC(=O)O/N=C/c1nn(C(=O)C(C)(C)C)cc1Br	-15	-6	.	0	-4	.
Cc1ccc(N2C(=O)CC(=O)NC2=O)cc1Cl	-18	.	.	.	-7	.
COc1ccc(C)cc1NC(=O)c1c(C)nn(Cc2ccccc2)c1Cl	-14	-1	-14	4	-4	.
Cn1c(=O)c2c(nc(N/N=C/c3c(O)n(-c4ccccc4)c(=S)[nH]c3=O)n2C)n(C)c1=O	8	-2	3	5	0	.
CCOc1ccc(N2C(=O)/C(=C/c3ccco3)C(=O)NC2=S)cc1	-25	.	.	.	0	.
CC1=CC(=C2C(=O)NC(=O)NC2=O)C=C(C(F)(F)F)N1Cc1ccccc1	3	3	-1	5	2	.
c1ccc(-c2cc(-c3ccccc3)[n+](-c3ccccc3)c(-c3ccccc3)c2)cc1	39	99*	.	97*	47*	47*
CC1CN=C(NCc2ccc(F)cc2)S1 (stereo not given)	-45	-4	-46	2	-5	.
C=CCn1c(O)c(C(C)=NCc2cc(OC)cc(OC)c2)c(=O)[nH]c1=O	-5	45*	26	28*	28*	34*
C[C@@]1(CO)[C@H](O)CC[C@@]2(C)[C@H]1CC[C@H]1C[C@@H]3C[C@@]12CC[C@]3(O)CO	23	99*	83*	91*	87*	80*
Cc1ccnc(-n2c(C)nc3ccccc3c2=O)c1	-37	2	-35	7	8	.
CC1C(OC(=O)CCC(=O)NC(C)(C)CO)O[C@H]2OC3(C)CC[C@H]4[C@H](C)CCC1C24OO3 (stereo not given in full)	82*	.	.	.	33*	11	KLF5 inh confirm=85*;IEC-6 tox-2=23*
O=C(Cc1ccccc1)OCCNC(=O)c1cccnc1	-30	2	5	4	2	.
COc1ccc(/C=C/C(=O)NC(=S)N2C[C@H]3C[C@H](C2)c2cccc(=O)n2C3)cc1OC	2	.	.	.	0	.
Cc1ccc(-c2cc(-c3ccc(C)cc3)[n+](C)o2)cc1	-16	91*	-20	73*	25*	23*
SMILES	KLF5 inhibitor	Ba/F3 V617F tox	APP 5UTR inh	BaF3 parental	IEC-6 tox-1	IEC-6 tox confirm	others
C=CCn1c(O)c(C(CC)=NCCc2c[nH]c3ccccc23)c(=O)[nH]c1=O	-36	-3	.	0	-4	.
CCC(C)C(=O)N[C@@H](c1ccccc1)[C@@H](O)C(=O)O[C@H]1C[C@@]2(O)[C@@H](OC(=O)c3ccccc3)C3[C@](C)(C(=O)[C@H](OC(C)=O)C(=C1C)C2(C)C)[C@@H](O)C[C@H]1OC[C@@]31OC(C)=O (stereo not given in full)	56	.	.	.	92*	81*
Cc1ccc(NP(=O)(Oc2ccccc2F)Oc2ccccc2F)cc1	-12	-2	0	66*	-7	.
C/C=C(\C)C(=O)N[C@@H](c1ccccc1)[C@@H](O)C(=O)O[C@H]1C[C@@]2(O)[C@@H](OC(=O)c3ccccc3)C3[C@](C)(C(=O)[C@H](OC(C)=O)C(=C1C)C2(C)C)[C@H](O)C[C@H]1OC[C@@]31OC(C)=O (stereo not given in full)	64*	.	.	.	88*	79*	KLF5 inh confirm=86*;IEC-6 tox-2=71*
Cc1ccc(Oc2cc(NN3CCCCC3)c([N+](=O)[O-])cc2[N+](=O)[O-])c([N+](=O)[O-])c1	-20	.	.	.	-2	.
COCCOC(=O)c1c(C)oc2ccc(OC(=O)N(C)C)cc12	29	2	-1	5	5	.
CC1=CC(=C2C(=O)NC(=S)NC2=O)C=C(C(F)(F)F)N1Cc1ccccc1	25	5	90*	14	9	.
Cc1cccc(-n2c(O)c(/C=C/C=Nc3ccccc3)c(=O)[nH]c2=O)c1	-1	-1	13	7	-4	.
CC(C)CC(NC(=O)CCCNC(=O)CCC(=O)OC1O[C@H]2OC3(C)CC[C@H]4[C@H](C)CCC(C1C)C24OO3)C(=O)O (stereo not given in full)	82*	.	.	.	30*	23*	KLF5 inh confirm=82*;IEC-6 tox-2=20
CC1=CC(=C2C(=O)NC(=S)NC2=O)C=C(C(F)(F)F)N1CCc1ccccc1	-36	-1	92*	8	-4	.
Fc1c(F)c(F)c(N2CCNCC2)c(F)c1F	-4	-6	-6	5	-6	.
C[n+]1c(-c2ccccc2)c2cc(N)ccc2c2ccc(N)cc21	108*	.	.	.	-1	.	KLF5 inh confirm=86*;IEC-6 tox-2=-9
CN1C2CCC1/C(=C/c1ccccn1)C(=O)/C2=C\c1ccccn1	9	100*	95*	103*	59*	95*
